Among the data in PubChem BioAssay AID1508601 (ICCB-Longwood Screening Facility, Harvard Medical School, 2020) are nuclei count, normalised and p53-positive nuclei, normalised values, retold here.

Molecules are shown by their SMILES. Out of some 5,700 compounds screened, about 85 (1%) were called active. No stated cut-off is given here; in the data, active means p53-positive nuclei above about 36% (passing the limit was not always enough); inactive means the rest. The sample as a whole holds a higher share of actives than the screen did.

A short description of experiment [1]: nuclear p53 accumulation, HPV+ cells – imaging, p53-positive nuclei imaging, 24 h, 48 h (AID 1508601). The settings on record: 24/48 h.
Experiment [2] has as its target Cellular tumor antigen p53 (Homo sapiens) (UniProt P04637). The experiment is described as above. The settings on record: 24/48 h, stronger effect = higher value.
Setting [3] is: measured here: cell number at 24 h, concentration not given here.
Where [4] appears, read: measured here: cell number at 48 h, concentration not given here.
Where [5] appears, read: measured here: p53 positive nuclei at 24 h, concentration not given here.
The mark [6] stands for this setting: measured here: cell number at 24 h, Library stock concentration: 10 mM.
The mark [7] stands for this setting: measured here: cell number at 48 h, Library stock concentration: 10 mM.
Setting [8] is: Library stock concentration: 10 mM.
Where [9] appears, read: measured here: p53 positive nuclei at 24 h, Library stock concentration: 10 mM.
[10] abbreviates: measured here: cell number at 24 h, Library stock concentration: 80 uM.
The mark [11] stands for this setting: measured here: cell number at 24 h, Library stock concentration: 400 uM.
Where [12] appears, read: measured here: cell number at 24 h, Library stock concentration: 2 mM.
Setting [13] is: measured here: cell number at 48 h, Library stock concentration: 80 uM.
Setting [14] is: measured here: cell number at 48 h, Library stock concentration: 400 uM.
[15] abbreviates: measured here: cell number at 48 h, Library stock concentration: 2 mM.
Setting [16] is: Library stock concentration: 80 uM.
Where [17] appears, read: Library stock concentration: 400 uM.
Where [18] appears, read: Library stock concentration: 2 mM.
[19] abbreviates: measured here: p53 positive nuclei at 24 h, Library stock concentration: 80 uM.
Where [20] appears, read: measured here: p53 positive nuclei at 24 h, Library stock concentration: 400 uM.
Setting [21] is: measured here: p53 positive nuclei at 24 h, Library stock concentration: 2 mM.

Cellular tumor antigen p53 (Homo sapiens), sequence (P04637 whole entry, looked up): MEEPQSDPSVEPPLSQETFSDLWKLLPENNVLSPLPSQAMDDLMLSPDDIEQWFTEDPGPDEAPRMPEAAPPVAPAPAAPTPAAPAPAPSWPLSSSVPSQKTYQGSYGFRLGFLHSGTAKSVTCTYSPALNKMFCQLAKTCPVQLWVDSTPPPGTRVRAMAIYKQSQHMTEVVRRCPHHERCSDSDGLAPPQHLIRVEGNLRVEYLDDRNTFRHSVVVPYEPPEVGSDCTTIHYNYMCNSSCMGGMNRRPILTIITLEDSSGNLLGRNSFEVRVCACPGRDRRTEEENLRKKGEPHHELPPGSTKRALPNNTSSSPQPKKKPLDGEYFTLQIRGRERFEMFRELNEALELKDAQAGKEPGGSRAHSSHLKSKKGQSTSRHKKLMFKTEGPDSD

For the molecule `CC[C@@]1(O)C[C@H](O[C@H]2C[C@H](N(C)C)[C@H](O)[C@H](C)O2)c2c(cc3c(c2O)C(=O)c2c(O)cccc2C3=O)[C@H]1C(=O)OC`, the nuclei count, normalised in experiment [1] (setting [3]) amounted to 50.2%; in experiment [1] (setting [4]), 38.4%. Further, the figures for the p53-positive nuclei, normalised in experiment [2] (concentration not given here) and in experiment [2] (setting [5]) were 27.4% (inactive) and 16.3%, respectively.
The matching figures for `CC[C@@]1(O)C[C@H](O[C@H]2C[C@H](N(C)C)[C@H](O)[C@H](C)O2)c2c(cc3c(c2O)C(=O)c2c(O)ccc(O)c2C3=O)[C@H]1C(=O)OC`: 29.9%, 15.5%, 92.8% (active) and 88.5%.
Turning to `CC[C@@]1(O)C[C@H](O)c2c(cc3c(c2O)C(=O)c2c(O)ccc(O)c2C3=O)[C@H]1C(=O)OC`, the figures for the nuclei count, normalised in experiment [1] (setting [3]) and in experiment [1] (setting [4]) were 83.7% and 84%, respectively. The p53-positive nuclei, normalised in experiment [2] (concentration not given here) is 23.5% (inactive); in experiment [2] (setting [5]), 4.09%.
The matching figures for `CCCCC/C=C\C/C=C\C/C=C\C/C=C\CCCC(=O)Nc1cccc([N+](=O)[O-])c1`: 108%, 112%, -0.154% (inactive) and -0.0854%.
For `CN1CCC(N(C)CCC2CCOCC2)CC1`, the nuclei count, normalised in experiment [1] (setting [3]) was 102%; in experiment [1] (setting [4]), 105%. For the same molecule, the p53-positive nuclei, normalised was -0.0157% (inactive) in experiment [2] (concentration not given here) and -0.151% in experiment [2] (setting [5]).
On to `CN1C(=O)[C@@]23C[C@]4([C@]56C[C@@]78SS[C@@](CO)(C(=O)N7[C@@H]5Nc5ccccc56)N(C)C8=O)c5ccccc5N[C@H]4N2C(=O)[C@]1(CO)SS3`, for which the nuclei count, normalised is 119% in experiment [1] (measured here: cell number at 24 h, Library stock concentration: 500 nM); 109% in experiment [1] (measured here: cell number at 24 h, Library stock concentration: 1.5 uM); 104% in experiment [1] (measured here: cell number at 24 h, Library stock concentration: 4.6 uM); 98.9% in experiment [1] (measured here: cell number at 24 h, Library stock concentration: 13.7 uM); 67.2% in experiment [1] (measured here: cell number at 24 h, Library stock concentration: 41 uM); 42.7% in experiment [1] (measured here: cell number at 24 h, Library stock concentration: 123 uM). Besides, the nuclei count, normalised came to 46.4% in experiment [1] (measured here: cell number at 24 h, Library stock concentration: 370 uM); 36.8% in experiment [1] (measured here: cell number at 24 h, Library stock concentration: 1.111 mM); 34.9% in experiment [1] (measured here: cell number at 24 h, Library stock concentration: 3.333 mM); 41.7% in experiment [1] (setting [6]); 117% in experiment [1] (measured here: cell number at 48 h, Library stock concentration: 500 nM); 107% in experiment [1] (measured here: cell number at 48 h, Library stock concentration: 1.5 uM). The nuclei count, normalised in experiment [1] (measured here: cell number at 48 h, Library stock concentration: 4.6 uM) is 101%; in experiment [1] (measured here: cell number at 48 h, Library stock concentration: 13.7 uM), 85.5%; in experiment [1] (measured here: cell number at 48 h, Library stock concentration: 41 uM), 44.9%; in experiment [1] (measured here: cell number at 48 h, Library stock concentration: 123 uM) it was 30.9%; in experiment [1] (measured here: cell number at 48 h, Library stock concentration: 370 uM), 32.7%; in experiment [1] (measured here: cell number at 48 h, Library stock concentration: 1.111 mM) it was 24.5%. Moreover, the nuclei count, normalised was 23.4% in experiment [1] (measured here: cell number at 48 h, Library stock concentration: 3.333 mM) and 27.3% in experiment [1] (setting [7]). The p53-positive nuclei, normalised was 0.0843% (inactive) in experiment [2] (Library stock concentration: 500 nM); 0.192% (inactive) in experiment [2] (Library stock concentration: 1.5 uM); 0.185% (inactive) in experiment [2] (Library stock concentration: 4.6 uM); 1.67% (inactive) in experiment [2] (Library stock concentration: 13.7 uM); 83.6% (active) in experiment [2] (Library stock concentration: 41 uM); 95.7% (active) in experiment [2] (Library stock concentration: 123 uM). The p53-positive nuclei, normalised in experiment [2] (Library stock concentration: 370 uM) was 94.5% (active); in experiment [2] (Library stock concentration: 1.111 mM), 72.8% (active); in experiment [2] (Library stock concentration: 3.333 mM), 12.8% (inactive); in experiment [2] (setting [8]), 7.98% (inactive); in experiment [2] (measured here: p53 positive nuclei at 24 h, Library stock concentration: 500 nM), -0.114%; in experiment [2] (measured here: p53 positive nuclei at 24 h, Library stock concentration: 1.5 uM), -0.173%. Further, the p53-positive nuclei, normalised was 0.0127% in experiment [2] (measured here: p53 positive nuclei at 24 h, Library stock concentration: 4.6 uM); 13.4% in experiment [2] (measured here: p53 positive nuclei at 24 h, Library stock concentration: 13.7 uM); 101% in experiment [2] (measured here: p53 positive nuclei at 24 h, Library stock concentration: 41 uM); 116% in experiment [2] (measured here: p53 positive nuclei at 24 h, Library stock concentration: 123 uM); 117% in experiment [2] (measured here: p53 positive nuclei at 24 h, Library stock concentration: 370 uM); 105% in experiment [2] (measured here: p53 positive nuclei at 24 h, Library stock concentration: 1.111 mM). Besides, the p53-positive nuclei, normalised in experiment [2] (measured here: p53 positive nuclei at 24 h, Library stock concentration: 3.333 mM) amounted to 30.1%; in experiment [2] (setting [9]) it was 12.6%.
`NCCc1ccccc1Br`: the nuclei count, normalised came out at 86.4% in experiment [1] (setting [10]); 90.6% in experiment [1] (setting [11]); 89.9% in experiment [1] (setting [12]); 98.5% in experiment [1] (setting [6]); 92.2% in experiment [1] (setting [13]); 90.8% in experiment [1] (setting [14]). Also, the nuclei count, normalised in experiment [1] (setting [15]) was found to be 95%; in experiment [1] (setting [7]), 98.1%. Also, the p53-positive nuclei, normalised in experiment [2] (setting [16]) is 0.0704% (inactive); in experiment [2] (setting [17]), 0.0834% (inactive); in experiment [2] (setting [18]), 0.0298% (inactive); in experiment [2] (setting [8]), 0.0211% (inactive); in experiment [2] (setting [19]), 0.101%; in experiment [2] (setting [20]), 0.248%. Besides, the p53-positive nuclei, normalised is -0.0657% in experiment [2] (setting [21]) and -0.0492% in experiment [2] (setting [9]).
As for `CN1CCC(C(=O)c2cccc(NC(=O)c3c(F)cc(F)cc3F)n2)CC1`, the nuclei count, normalised in experiment [1] (setting [10]) came out at 126%; in experiment [1] (setting [11]) it was 115%; in experiment [1] (setting [12]), 121%; in experiment [1] (setting [6]), 116%; in experiment [1] (setting [13]), 118%; in experiment [1] (setting [14]), 108%. For the same molecule, the nuclei count, normalised in experiment [1] (setting [15]) is 108%; in experiment [1] (setting [7]) it was 105%. Moreover, the p53-positive nuclei, normalised was -0.0182% (inactive) in experiment [2] (setting [16]); -0.00116% (inactive) in experiment [2] (setting [17]); -0.0434% (inactive) in experiment [2] (setting [18]); -0.0859% (inactive) in experiment [2] (setting [8]); -0.0846% in experiment [2] (setting [19]); 0.109% in experiment [2] (setting [20]). The p53-positive nuclei, normalised in experiment [2] (setting [21]) is 0.0583%; in experiment [2] (setting [9]) it was -0.136%.
